Assays:
Assay in all cases: log2 ratio of Biotin-Ahx-Ub-VS probe labelling (fragment/DMSO); higher = less target engagement (more negative = stronger competition), active = hit call of the paper (q ≤ 0.05, log2 ratio ≤ -1)
Conditions in all cases: compound concentration: 200 uM; treatment time: 3 h
USP9X = USP9X (UniProt Q93008)
Method in brief: (§1)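 HEK293T lysate (495 µg per sample, in Tris/CHAPS/IGEPAL buffer with protease inhibitors) was exposed in triplicate for 3 h to fragment at 200 µM or to vehicle, then to Biotin-Ahx-Ub-VS at 0.5 µM final for 1 h. Labelled DUBs were enriched on NeutrAvidin, digested with LysC and trypsin, and analysed by diaPASEF LC-MS/MS. Spectronaut label-free quantities were normalised to the global median, and values are average log2 ratios of fragment over vehicle from an unpaired t-test. Only proteins with ≥2 unique peptides were used.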

UniProt O00487 = biological target: UniProt O00487
Method in brief: as §1

UniProt O00507 = biological target: UniProt O00507
Method in brief: as §1

UniProt P51784 = biological target: UniProt P51784
Method in brief: as §1

UniProt Q5T2D3 = biological target: T1, UniProt Q5T2D3
T1 sequence (whole entry): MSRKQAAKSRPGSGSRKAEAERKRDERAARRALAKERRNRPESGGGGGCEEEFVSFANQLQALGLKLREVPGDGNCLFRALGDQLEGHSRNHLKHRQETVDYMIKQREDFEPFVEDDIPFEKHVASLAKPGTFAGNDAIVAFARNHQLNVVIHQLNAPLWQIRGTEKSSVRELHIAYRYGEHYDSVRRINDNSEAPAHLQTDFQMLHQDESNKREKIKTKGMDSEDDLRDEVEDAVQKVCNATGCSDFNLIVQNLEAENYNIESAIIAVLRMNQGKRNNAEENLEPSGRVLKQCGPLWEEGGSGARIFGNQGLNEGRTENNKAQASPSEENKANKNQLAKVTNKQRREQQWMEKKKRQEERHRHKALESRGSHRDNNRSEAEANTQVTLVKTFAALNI
Method in brief: as §1

UniProt Q8TE49 = biological target: T2, UniProt Q8TE49
T2 sequence (whole entry): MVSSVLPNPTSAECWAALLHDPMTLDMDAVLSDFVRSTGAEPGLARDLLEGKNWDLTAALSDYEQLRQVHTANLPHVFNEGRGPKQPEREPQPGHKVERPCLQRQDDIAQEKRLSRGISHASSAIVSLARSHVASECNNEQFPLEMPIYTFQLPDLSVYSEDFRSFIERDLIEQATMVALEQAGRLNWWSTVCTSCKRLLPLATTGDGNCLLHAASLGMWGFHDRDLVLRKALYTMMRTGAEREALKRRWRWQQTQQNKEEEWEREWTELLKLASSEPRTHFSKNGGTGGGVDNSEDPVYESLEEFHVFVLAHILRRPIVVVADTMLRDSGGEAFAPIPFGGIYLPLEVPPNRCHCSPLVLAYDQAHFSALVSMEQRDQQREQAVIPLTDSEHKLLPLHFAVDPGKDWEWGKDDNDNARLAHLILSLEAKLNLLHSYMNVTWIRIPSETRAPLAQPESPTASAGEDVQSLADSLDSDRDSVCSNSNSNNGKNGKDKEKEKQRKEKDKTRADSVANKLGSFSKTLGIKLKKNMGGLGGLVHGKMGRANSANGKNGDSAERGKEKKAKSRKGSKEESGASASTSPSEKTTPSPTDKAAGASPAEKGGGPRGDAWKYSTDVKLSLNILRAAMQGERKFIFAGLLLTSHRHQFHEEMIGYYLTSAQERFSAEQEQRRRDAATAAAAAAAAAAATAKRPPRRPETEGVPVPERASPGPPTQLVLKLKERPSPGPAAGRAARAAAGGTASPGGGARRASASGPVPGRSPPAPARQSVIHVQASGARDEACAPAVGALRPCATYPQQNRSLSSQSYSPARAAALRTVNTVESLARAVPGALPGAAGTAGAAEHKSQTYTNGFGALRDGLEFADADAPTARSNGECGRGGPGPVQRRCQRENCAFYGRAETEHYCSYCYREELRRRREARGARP
Method in brief: as §1

UniProt Q9P2H5 = biological target: T3, UniProt Q9P2H5
T3 sequence (whole entry): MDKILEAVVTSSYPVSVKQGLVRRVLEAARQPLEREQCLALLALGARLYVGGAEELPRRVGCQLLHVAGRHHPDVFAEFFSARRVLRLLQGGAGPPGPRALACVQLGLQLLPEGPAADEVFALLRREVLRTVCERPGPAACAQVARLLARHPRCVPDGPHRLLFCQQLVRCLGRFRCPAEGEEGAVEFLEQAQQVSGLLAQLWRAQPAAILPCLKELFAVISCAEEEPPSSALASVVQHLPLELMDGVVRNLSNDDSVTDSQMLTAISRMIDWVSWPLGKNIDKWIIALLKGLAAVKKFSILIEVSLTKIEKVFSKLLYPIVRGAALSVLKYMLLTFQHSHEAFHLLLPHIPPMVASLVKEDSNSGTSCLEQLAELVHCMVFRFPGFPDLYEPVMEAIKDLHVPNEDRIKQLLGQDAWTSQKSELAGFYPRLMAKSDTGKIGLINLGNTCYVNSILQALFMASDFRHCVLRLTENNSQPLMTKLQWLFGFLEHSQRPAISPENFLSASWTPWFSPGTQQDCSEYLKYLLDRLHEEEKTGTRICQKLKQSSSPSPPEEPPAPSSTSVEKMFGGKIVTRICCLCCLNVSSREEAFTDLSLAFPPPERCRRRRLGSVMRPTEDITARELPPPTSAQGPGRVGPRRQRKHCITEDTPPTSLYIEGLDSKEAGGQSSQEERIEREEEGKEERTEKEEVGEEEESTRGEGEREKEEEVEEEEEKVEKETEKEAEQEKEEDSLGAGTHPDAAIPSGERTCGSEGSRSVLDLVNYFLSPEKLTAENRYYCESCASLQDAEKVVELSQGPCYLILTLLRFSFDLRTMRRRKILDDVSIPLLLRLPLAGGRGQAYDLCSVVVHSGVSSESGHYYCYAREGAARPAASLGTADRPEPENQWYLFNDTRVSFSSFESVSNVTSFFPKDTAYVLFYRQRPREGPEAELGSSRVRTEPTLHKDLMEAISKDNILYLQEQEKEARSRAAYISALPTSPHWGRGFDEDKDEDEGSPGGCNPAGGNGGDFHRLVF
Method in brief: as §1

UniProt Q9UGI0 = biological target: T4, UniProt Q9UGI0
T4 sequence (whole entry): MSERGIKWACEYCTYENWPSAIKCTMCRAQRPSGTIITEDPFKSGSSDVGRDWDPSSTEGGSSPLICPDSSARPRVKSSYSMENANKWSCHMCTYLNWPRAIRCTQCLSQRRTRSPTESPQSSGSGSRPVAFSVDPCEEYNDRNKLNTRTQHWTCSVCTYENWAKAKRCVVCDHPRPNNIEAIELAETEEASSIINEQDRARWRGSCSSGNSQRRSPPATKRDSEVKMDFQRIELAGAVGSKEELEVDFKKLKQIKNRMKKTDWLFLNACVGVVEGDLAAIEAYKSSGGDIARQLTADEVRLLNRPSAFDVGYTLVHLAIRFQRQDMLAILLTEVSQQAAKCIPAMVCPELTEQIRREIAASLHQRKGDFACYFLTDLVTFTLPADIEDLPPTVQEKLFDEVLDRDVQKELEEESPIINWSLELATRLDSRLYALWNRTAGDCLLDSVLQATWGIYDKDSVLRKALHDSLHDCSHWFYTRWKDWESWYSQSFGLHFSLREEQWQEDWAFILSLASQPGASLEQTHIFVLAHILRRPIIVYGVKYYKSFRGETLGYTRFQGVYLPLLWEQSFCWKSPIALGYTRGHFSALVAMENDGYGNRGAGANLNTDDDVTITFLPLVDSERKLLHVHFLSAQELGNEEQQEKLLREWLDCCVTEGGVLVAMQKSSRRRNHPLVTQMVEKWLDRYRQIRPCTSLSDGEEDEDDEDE
Method in brief: as §1

YOD1 = biological target: T5, YOD1 (UniProt Q5VVQ6)
T5 sequence (whole entry): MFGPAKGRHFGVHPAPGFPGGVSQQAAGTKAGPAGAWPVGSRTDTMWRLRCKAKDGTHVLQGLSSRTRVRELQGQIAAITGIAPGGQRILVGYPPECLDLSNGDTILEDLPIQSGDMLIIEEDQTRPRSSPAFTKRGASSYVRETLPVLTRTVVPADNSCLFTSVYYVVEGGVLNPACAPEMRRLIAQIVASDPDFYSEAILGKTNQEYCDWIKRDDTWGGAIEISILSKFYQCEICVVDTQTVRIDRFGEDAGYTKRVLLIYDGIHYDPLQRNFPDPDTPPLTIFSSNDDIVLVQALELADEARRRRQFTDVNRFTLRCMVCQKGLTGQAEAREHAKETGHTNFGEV
Method in brief: as §1

Measured: log2 ratio of Biotin-Ahx-Ub-VS probe labelling

Chain of UniProt P51784 (P51784 whole entry): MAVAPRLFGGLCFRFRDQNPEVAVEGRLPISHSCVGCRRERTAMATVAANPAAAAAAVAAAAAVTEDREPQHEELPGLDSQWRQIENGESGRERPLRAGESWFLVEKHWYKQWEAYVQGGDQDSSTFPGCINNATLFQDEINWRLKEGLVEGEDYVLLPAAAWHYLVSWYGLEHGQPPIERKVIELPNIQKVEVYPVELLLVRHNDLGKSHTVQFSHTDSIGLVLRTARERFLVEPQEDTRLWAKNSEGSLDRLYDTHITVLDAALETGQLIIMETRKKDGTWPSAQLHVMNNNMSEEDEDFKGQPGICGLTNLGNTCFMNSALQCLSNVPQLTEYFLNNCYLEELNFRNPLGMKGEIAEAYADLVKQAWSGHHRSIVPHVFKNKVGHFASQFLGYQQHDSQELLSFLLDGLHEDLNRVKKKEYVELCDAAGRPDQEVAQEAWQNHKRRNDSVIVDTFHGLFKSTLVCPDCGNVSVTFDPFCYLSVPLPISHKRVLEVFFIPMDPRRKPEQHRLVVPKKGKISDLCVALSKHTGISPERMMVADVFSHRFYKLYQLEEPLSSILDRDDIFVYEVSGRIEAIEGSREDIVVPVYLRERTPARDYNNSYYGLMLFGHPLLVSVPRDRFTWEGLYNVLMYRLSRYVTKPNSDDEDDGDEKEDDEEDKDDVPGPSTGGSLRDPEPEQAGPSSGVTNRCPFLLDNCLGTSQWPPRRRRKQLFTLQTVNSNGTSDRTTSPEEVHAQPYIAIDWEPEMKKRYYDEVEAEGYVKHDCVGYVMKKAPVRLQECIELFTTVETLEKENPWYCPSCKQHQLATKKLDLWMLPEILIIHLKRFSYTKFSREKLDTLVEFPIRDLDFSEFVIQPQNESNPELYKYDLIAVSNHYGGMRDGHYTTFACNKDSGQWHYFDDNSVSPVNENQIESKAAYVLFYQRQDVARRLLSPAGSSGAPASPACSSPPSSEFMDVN
Chain of UniProt O00487 (O00487 whole entry): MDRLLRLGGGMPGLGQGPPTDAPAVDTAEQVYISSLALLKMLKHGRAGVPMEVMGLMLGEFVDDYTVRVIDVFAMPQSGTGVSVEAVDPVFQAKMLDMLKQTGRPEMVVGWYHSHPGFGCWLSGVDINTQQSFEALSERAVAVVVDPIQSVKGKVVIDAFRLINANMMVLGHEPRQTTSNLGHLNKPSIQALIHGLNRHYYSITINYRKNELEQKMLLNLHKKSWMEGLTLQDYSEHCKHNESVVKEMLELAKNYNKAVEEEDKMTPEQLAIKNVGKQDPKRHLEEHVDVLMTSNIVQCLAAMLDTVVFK
Chain of USP9X (Q93008 whole entry, the tested form may be a part): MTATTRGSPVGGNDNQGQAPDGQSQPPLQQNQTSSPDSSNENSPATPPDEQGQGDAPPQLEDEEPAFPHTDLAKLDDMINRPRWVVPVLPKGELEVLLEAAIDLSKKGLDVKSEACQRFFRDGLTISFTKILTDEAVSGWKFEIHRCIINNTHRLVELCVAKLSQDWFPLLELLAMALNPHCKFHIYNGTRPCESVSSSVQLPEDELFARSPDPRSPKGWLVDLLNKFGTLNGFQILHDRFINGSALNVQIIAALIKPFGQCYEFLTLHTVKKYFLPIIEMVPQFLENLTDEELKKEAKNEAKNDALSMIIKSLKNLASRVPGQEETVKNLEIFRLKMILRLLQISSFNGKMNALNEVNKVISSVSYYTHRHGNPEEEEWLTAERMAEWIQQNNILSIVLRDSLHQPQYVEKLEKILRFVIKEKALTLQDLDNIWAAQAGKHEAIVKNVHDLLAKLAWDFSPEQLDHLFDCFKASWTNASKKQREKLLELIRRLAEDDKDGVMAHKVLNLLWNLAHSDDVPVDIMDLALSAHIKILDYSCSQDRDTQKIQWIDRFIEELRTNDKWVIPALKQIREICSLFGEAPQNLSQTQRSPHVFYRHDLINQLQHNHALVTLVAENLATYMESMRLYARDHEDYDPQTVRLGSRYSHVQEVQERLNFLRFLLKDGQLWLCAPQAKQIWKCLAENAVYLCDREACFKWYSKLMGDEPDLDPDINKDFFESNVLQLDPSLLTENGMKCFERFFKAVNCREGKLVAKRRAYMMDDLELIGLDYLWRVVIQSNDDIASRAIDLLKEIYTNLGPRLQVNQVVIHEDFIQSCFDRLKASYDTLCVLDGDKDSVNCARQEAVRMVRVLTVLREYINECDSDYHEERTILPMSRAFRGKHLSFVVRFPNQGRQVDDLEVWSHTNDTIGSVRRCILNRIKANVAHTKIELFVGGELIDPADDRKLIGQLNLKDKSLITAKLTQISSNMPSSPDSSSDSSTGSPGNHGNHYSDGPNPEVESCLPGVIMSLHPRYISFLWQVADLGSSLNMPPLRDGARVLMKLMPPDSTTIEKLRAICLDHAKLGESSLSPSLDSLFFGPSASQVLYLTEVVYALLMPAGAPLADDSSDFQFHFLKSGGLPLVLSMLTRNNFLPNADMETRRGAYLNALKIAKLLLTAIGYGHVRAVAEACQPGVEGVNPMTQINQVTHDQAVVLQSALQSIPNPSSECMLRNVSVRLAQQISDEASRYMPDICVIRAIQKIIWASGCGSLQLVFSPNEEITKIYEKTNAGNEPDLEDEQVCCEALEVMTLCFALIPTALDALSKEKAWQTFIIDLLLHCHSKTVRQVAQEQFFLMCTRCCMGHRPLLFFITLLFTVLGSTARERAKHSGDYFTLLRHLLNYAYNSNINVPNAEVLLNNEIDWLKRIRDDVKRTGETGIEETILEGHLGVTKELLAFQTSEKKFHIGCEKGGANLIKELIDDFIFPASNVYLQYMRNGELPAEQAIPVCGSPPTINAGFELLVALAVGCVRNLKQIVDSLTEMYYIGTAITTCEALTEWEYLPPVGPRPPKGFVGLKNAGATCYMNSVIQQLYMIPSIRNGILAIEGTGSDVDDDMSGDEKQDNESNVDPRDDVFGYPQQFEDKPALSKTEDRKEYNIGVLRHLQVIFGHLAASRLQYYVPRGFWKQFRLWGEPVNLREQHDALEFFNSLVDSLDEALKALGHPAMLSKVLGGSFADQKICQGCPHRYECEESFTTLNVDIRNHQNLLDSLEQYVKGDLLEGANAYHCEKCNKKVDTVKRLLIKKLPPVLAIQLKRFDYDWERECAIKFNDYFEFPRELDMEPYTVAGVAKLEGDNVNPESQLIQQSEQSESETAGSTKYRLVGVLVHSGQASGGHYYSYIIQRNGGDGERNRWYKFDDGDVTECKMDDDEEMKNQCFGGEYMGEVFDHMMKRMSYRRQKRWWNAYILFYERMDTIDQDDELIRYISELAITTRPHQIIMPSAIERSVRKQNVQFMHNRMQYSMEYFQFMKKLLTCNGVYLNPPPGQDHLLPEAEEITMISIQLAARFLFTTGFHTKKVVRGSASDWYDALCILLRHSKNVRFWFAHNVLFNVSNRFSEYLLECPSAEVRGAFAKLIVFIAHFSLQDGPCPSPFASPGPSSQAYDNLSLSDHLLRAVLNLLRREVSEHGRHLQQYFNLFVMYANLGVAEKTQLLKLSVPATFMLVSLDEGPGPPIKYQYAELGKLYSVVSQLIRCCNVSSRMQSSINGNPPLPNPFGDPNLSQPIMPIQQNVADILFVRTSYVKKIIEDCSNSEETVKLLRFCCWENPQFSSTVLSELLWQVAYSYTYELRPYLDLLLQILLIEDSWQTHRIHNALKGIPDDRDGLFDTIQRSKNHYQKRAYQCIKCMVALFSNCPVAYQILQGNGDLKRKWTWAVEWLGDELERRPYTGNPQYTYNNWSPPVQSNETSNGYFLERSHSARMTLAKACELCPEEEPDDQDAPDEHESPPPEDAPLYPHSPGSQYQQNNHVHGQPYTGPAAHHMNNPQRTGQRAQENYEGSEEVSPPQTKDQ

O=C(CCl)N(C1=CCCCC1)C1CC1
inactive: USP9X -0.0905 | UniProt O00487 -0.232 | UniProt O00507 0.309 | UniProt P51784 -0.0543 | UniProt Q5T2D3 -0.118 | UniProt Q8TE49 -0.435 | UniProt Q9P2H5 -0.351 | UniProt Q9UGI0 0.0561 | YOD1 -0.0863

Reference: the supplement of paper PMC11732987, “Enantioselective OTUD7B fragment discovery through chemoproteomics screening and high-throughput optimisation” (Communications Chemistry, 2025)
